Source: PubChem BioAssay (NCATS)
Unmarked numbers belong to inactive results. Active and inactive are the calls of the source. Calls come from the whole dose curve; as a rule, active = well fitted activation curve with a large enough effect; inconclusive = small, poorly fitted or top-dose-only effect; inactive = no such curve, though single readings can be large or run the other way.

target: Cytochrome P450 3A4 (Homo sapiens) (UniProt P08684); experiment: qHTS Assay for Activators of Cytochrome P450 3A4 (AID 885); settings: recombinant CYP3A4, Luciferin-PPXE luminescence, 60 min; series mostly up to 57.1 µM; activity change, positive = activation: at the top concentration; note: nearly all actives have a fitted effect of over 65% in size
In short: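 Quantitative HTS format: compounds preincubated with 20nM human CYP3A4 and Luciferin-PPXE substrate at KM, reaction started by NADPH regeneration, stopped after 60 min, luciferase luminescence read 20 min later.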
Potency is the fitted concentration of half-maximal effect.

Cytochrome P450 3A4 (Homo sapiens), sequence (P08684 whole entry, looked up): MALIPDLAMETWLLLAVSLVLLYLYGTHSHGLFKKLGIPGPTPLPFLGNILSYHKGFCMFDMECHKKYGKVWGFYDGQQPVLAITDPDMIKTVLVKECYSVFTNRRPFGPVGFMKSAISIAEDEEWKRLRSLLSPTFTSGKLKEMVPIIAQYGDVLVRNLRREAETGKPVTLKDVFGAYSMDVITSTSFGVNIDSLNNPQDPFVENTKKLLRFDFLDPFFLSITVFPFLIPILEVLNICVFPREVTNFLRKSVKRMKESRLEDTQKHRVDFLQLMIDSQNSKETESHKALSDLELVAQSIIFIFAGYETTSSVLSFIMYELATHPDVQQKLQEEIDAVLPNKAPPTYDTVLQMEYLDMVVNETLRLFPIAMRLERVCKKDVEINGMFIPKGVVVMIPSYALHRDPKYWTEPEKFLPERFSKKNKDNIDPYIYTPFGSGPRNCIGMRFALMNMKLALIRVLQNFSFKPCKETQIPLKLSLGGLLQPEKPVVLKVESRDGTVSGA

Compared with `CCCCNC(=O)C(c1ccc(OCC(=O)OC)c(C(=O)OC)c1)N(CCc1ccccn1)C(=O)CCCCCN1C(=O)NC(c2ccc(-c3ccccc3)cc2)C(C(=O)OCc2ccccc2)=C1C` (centres undefined), `CCCCNC(=O)C(c1ccc(OCC(=O)OC)c(C(=O)OC)c1)N(CCc1ccccc1)C(=O)CCCCCN1C(=O)NC(c2ccc(-c3ccccc3)cc2)C(C(=O)OCc2ccccc2)=C1C` (centres undefined) is higher in “activity change, positive = activation” value: -114% for the first, -74% for the second.

Compared with `COC(=O)c1ccc(C(NC(=O)OCc2ccccc2)/C(=C/[C@@H](C)C(=O)NCCc2c[nH]c3ccccc23)c2cccnc2)cc1` (some centres undefined), `COC(=O)c1ccc(C(NC(=O)OCc2ccccc2)/C(=C/[C@@H](C)C(=O)NCc2cccnc2)c2cccnc2)cc1` (some centres undefined) is higher in “activity change, positive = activation” value: -99% for the first, -82.8% for the second.

Compared with `COC(=O)c1ccc(C(NC(=O)OCc2ccccc2)/C(=C/[C@@H](C)C(=O)NCc2ccc(OC)c(OC)c2)c2cccnc2)cc1` (some centres undefined), `COC(=O)c1ccc(C(NC(=O)OCc2ccccc2)/C(=C/[C@@H](C)C(=O)NCc2ccncc2)c2cccnc2)cc1` (some centres undefined) is higher in “activity change, positive = activation” value: -92.1% for the first, -89.3% for the second.

Going from `CCCCNC(=O)C(c1ccc(-c2ccccc2)cc1)N(CCN1CCOCC1)C(=O)CCCCCN1C(=O)NC(c2ccc([N+](=O)[O-])cc2)C(C(=O)OCc2ccccc2)=C1C` (centres undefined) to `CCCCCCN(C(=O)CCCCCN1C(=O)NC(c2ccccc2-c2ccccc2)C(C(=O)OCc2ccccc2)=C1C)C(C(=O)NCCCC)c1ccc(OCC(=O)OC)c(C(=O)OC)c1` (centres undefined), the “activity change, positive = activation” value rises from -96.3% to -94.9%.

Compared with `CC(=O)N1[C@H](Cc2ccccc2)C=C[C@]1(C)C(=O)NCc1ccc(C)o1`, `CC(=O)N1[C@H](Cc2ccccc2)C=C[C@]1(C)C(=O)NCCN1CCOCC1` is higher in “activity change, positive = activation” value: -73.1% for the first, -60.4% for the second.

First: CCCCCCN(C(=O)CCCCCN1C(=O)NC(C2CCCCC2)C(C(=O)OCc2ccccc2)=C1C)C(C(=O)NCCCC)c1ccc(OCC(=O)OC)c(C(=O)OC)c1 (centres undefined)
Second: CCCCCCN(C(=O)CCCCCN1C(=O)NC(c2ccc(Cl)cc2)C(C(=O)OCc2ccccc2)=C1C)C(C(=O)NCCCC)c1ccc(OCC(=O)OC)c(C(=O)OC)c1 (centres undefined)
The “activity change, positive = activation” value of the first is higher: -91% for the first, -113% for the second.

Compared with `CCCCCCN(C(=O)CCCCCN1C(=O)NC(c2ccc(C(C)(C)C)cc2)C(C(=O)OCc2ccccc2)=C1C)C(C(=O)NCCCC)c1ccc(OCC(=O)OC)c(C(=O)OC)c1` (centres undefined), `COC(=O)c1ccc(C(NC(=O)OCc2ccccc2)/C(C)=C/[C@@H](C)C(=O)NCCc2c[nH]c3ccc(OC)cc23)cc1` (some centres undefined) is lower in “activity change, positive = activation” value: -96.4% for the first, -100% for the second.

Compared with `C[C@@H]1C=C[C@](Cc2ccccc2)(C(=O)NCC2CC2)N1C(=O)c1ccccc1`, `COCCNC(=O)[C@@]1(C)C=C[C@@H](Cc2ccccc2)N1C(=O)c1ccccc1` is higher in “activity change, positive = activation” value: -73.8% for the first, -60.3% for the second.

First: COC(=O)c1ccc(C(NC(=O)OCc2ccccc2)/C(C)=C/[C@@H](C)C(=O)NCc2nc3ccccc3s2)cc1 (some centres undefined)
Second: COC(=O)c1ccc(C(NC(=O)OCc2ccccc2)/C(F)=C/[C@@H](C)C(=O)N[C@@H](CO)Cc2ccccc2)cc1 (some centres undefined)
The “activity change, positive = activation” value of the first is higher: -98.7% for the first, -101% for the second.

First: COC(=O)c1ccc(C(/C=C/[C@@H](C)C(=O)NCc2cc(C)n(C)n2)NC(=O)OCc2ccccc2)cc1 (some centres undefined)
Second: COC(=O)c1ccc(C(NC(=O)OCc2ccccc2)/C(=C/[C@@H](C)C(=O)NCc2cc(F)cc(F)c2)c2cccnc2)cc1 (some centres undefined)
The “activity change, positive = activation” value of the first is higher: -61.6% for the first, -99.3% for the second.

Going from `COC(=O)CNC(=O)C1(C)C=CCN1C(=O)c1ccccc1` (centres undefined) to `CN(C)c1ccc(CNC(=O)C2(C)C=CCN2C(=O)c2ccccc2)cc1` (centres undefined), the “activity change, positive = activation” value falls from -71.4% to -73.6%.

Compared with `C=C(N(C)C)[C@]1(C)C[C@H]1[C@H](NC(=O)CNC(=O)OCc1ccccc1)c1ccccc1`, `CC(C)NC(=O)[C@@H]1C[C@H]1[C@@H](NC(=O)OCc1ccccc1)c1ccccc1` is higher in “activity change, positive = activation” value: -94% for the first, -86.5% for the second.

First: C[C@H](NC(=O)[C@@H]1C[C@H]1[C@@H](NC(=O)OCc1ccccc1)c1ccccc1)c1ccccc1
Second: COC(=O)[C@@H]1C[C@H]1[C@@H](NC(=O)c1ccc(Br)cc1)c1ccccc1
The “activity change, positive = activation” value of the first is higher: -64.5% for the first, -77.5% for the second.

Compared with `COC(=O)c1ccc(C(NC(=O)OCc2ccccc2)/C(=C/[C@@H](C)C(=O)Nc2ccc(OC)cc2)c2cccnc2)cc1` (some centres undefined), `COC(=O)c1ccc(C(NC(=O)OCc2ccccc2)/C(=C/[C@@H](C)C(=O)N(C)Cc2cccnc2)c2cccnc2)cc1` (some centres undefined) is lower in “activity change, positive = activation” value: -87.1% for the first, -103% for the second.

Compared with `CC(C)CC1(C(=O)NCCc2c[nH]c3ccccc23)C=CCN1C(=O)c1ccccc1` (centres undefined), `Cc1ccc(CNC(=O)C2(CC(C)C)C=CCN2C(=O)c2ccccc2)o1` (centres undefined) is higher in “activity change, positive = activation” value: -95.1% for the first, -66.3% for the second.

First: C[C@]1(C(=O)NCCc2c[nH]c3ccccc23)C=C[C@@H](Cc2ccccc2)N1C(=O)c1ccccc1
Second: CCCC[C@@H]1C[C@H]1[C@@H](NP(=O)(c1ccccc1)c1ccccc1)c1ccccc1OC
The “activity change, positive = activation” value of the first is higher: -71.9% for the first, -95.5% for the second.

First: CCC[C@@H]1C[C@@]1(CCC)[C@@H](NP(=O)(c1ccccc1)c1ccccc1)c1ccc(C(=O)OC)cc1
Second: CNC(=O)[C@@]1(Cc2ccccc2)C=C[C@@H](C)N1C(=O)OC
The “activity change, positive = activation” value of the first is lower: -89% for the first, -87.1% for the second.

Going from `CC1(C(=O)NCc2cc(F)cc(C(F)(F)F)c2)C=CC2(CCCCC2)N1C(=O)c1ccccc1` (centres undefined) to `CC(=O)N1C2(C=CC1(C)C(=O)NCCN1CCOCC1)CCCCC2` (centres undefined), the “activity change, positive = activation” value rises from -102% to -89.8%.

Going from `CC(C)CC1(C(=O)NCC2CC2)C=CCN1C(=O)c1ccccc1` (centres undefined) to `CC(=O)N1[C@H](C)C=C[C@]1(Cc1ccccc1)C(=O)NCCN1CCOCC1`, the “activity change, positive = activation” value rises from -86.1% to -64.3%.

In the case of `CC1=C(C(=O)OCc2ccccc2)C(C2CCCCC2)NC(=O)N1CCCCCC(=O)O` (centres undefined), the Potency is reported as 15.8 µM (active).
